# CYP2C9 inhib: inhibitors of human CYP2C9; P11712; actives 20% (n = 96,000); inhibition, % at 5 µM; CYP2C9 Supersomes, luciferin-H conversion, luminescence;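 active = blocking of liver enzyme CYP2C9 beyond about 50% at 5 µM, limit read from the data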
# sEH act: activators of human soluble epoxide hydrolase; P34913; purified human sEH enzymatic activity, activator screen; actives 0.04% (n = 91,000); activation, % at 2 µM; in the data active = activation above about 37%
# Target sequence (P34913 whole entry, looked up): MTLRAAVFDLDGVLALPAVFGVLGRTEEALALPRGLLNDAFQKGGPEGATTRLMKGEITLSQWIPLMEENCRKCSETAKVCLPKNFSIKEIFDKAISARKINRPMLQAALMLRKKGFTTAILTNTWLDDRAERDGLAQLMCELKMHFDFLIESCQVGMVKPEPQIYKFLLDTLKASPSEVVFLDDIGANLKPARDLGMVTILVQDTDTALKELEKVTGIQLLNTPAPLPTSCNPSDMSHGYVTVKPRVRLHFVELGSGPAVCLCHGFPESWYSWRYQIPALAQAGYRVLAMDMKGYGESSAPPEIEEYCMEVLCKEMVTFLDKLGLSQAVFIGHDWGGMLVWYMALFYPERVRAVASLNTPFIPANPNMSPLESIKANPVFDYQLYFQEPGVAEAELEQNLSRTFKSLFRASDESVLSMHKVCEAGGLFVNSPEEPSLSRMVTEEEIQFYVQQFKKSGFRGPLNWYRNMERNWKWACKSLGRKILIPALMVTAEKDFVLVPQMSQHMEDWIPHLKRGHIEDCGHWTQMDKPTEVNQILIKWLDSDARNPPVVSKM
# CYP2C19 inhib: inhibitors of human CYP2C19; P33261; CYP2C19 Supersomes, luciferin-H EGE luminescence, 30 min; inhibition, % at 5 µM; actives 21% (n = 96,000); AID 778;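 active = CYP2C19 inhibition above a set limit at 5 µM in the primary screen, cut at about 50% in these data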
# CYP2C19 activ: cytochrome P450 2C19 (human) activation. P33261. recombinant CYP2C19, luciferin-H EGE luminescence; active compounds read high; 0 = fully inhibited enzyme, 1 = untreated enzyme. activation factor at 5 µM. 96,000 tested, under 10 active;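 active = activation factor of at least 2 at 5 µM in the primary screen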
# CYP2C9 act: increases human cytochrome P450 2C9 activity. recombinant CYP2C9, luciferin-H conversion, luminescence; active compounds read high; factor 1 = untreated enzyme, 0 = blocked. P11712. activation factor at 5 µM. actives 1.4% (n = 96,000);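 active = activation factor of 2 or more for CYP2C9 at a 5 µM dose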
# sEH inhibitor: blocks human soluble epoxide hydrolase activity | P34913 | recombinant human sEH enzymatic activity assay | inhibition, % at 2 µM | actives 0.34% (n = 91,000) | AID 707; in the data active = inhibition above about 80%
# Numbers stand for hits; . = inactive; / = no result given. Most compounds without a hit are left out; they make up all but 27% or so of the library.
SMILES,CYP2C9 inhib,sEH act,CYP2C19 inhib,CYP2C19 activ,CYP2C9 act,sEH inhibitor
Cc1nc2ncnn2c(C)c1CCC(=O)NCCC1=CCCCC1,.,.,.,.,.,.
COc1ccc(C2(O)CCN(C(=O)c3ccc4c(c3)OCO4)CC2)cc1,.,/,.,.,.,/
COc1cc2c(cc1NC(=O)Nc1cccc(C)c1)oc1ccccc12,.,.,.,.,.,.
COc1ccc(OC)c(N(CC(=O)NCc2ccccn2)S(C)(=O)=O)c1,.,.,.,.,.,.
Cc1ccc2oc3c(c(=O)c2c1)C(c1cccc(O)c1)N(c1ccccn1)C3=O (stereo not given),.,/,.,.,.,/
CCOc1ccc(S(=O)(=O)N2CCN(c3ccccc3OC)CC2)c2cccnc12,57.9,.,.,.,.,.
O=C(CN1CCN(Cc2ccccc2)C1=O)NCc1ccc(Cl)cc1,.,.,.,.,.,.
Cc1ccc(CCNC(=O)C23CN(Cc4ccccc4)CC2C(c2cccc([N+](=O)[O-])c2)=NO3)cc1 (stereo not given),75.0,.,77.1,.,.,.
CC(=O)Nc1ccc(S(=O)(=O)N(C)S(=O)(=O)c2ccc(F)cc2)cc1,.,.,52,.,.,.
Cc1ccc(-n2cnc3cc(NCc4cccs4)ccc32)cc1,93.3,.,89.5,.,.,.
NC(=O)C1CCN(C(c2ccccc2)c2nnnn2C2CCCC2)CC1 (stereo not given),/,.,/,/,/,.
CC1CN(S(=O)(=O)c2ccc(Cl)c(S(=O)(=O)N3CC(C)OC(C)C3)c2)CC(C)O1 (stereo not given),.,/,.,.,.,/
O=C(Nc1ccccc1O)c1ccc(Cl)cc1,.,.,.,.,.,.
Cc1cccc(NC(=O)C2CC(=O)n3cnnc3S2)c1 (stereo not given),.,.,.,.,.,.
O=C1Nc2ccccc2C12OCCCCO2,.,.,.,.,.,.
O=C(c1cccc(F)c1)N1CCN(C(=O)C2CC2)CC1,.,.,.,.,.,.
CCCCC(=Nc1ccc(N)cc1)C1=C(O)C(C(=O)OC)C(C)(C)CC1=O (stereo not given),51.3,.,.,.,.,.
Cc1cc(NCc2ccccn2)ccc1Br,.,.,63,.,.,.
CC(C)NC(=S)Nc1ccc(Oc2ccccc2)cc1,.,.,72.1,.,.,.
O=C1NC(=S)N/C1=C/c1cc([N+](=O)[O-])ccc1O,.,.,.,.,.,.
CN(c1cccc(NC(=O)COc2ccc(Cl)cc2Cl)c1)S(C)(=O)=O,/,.,/,/,/,.
Cc1ccc(S(=O)(=O)NCC(=O)N(CC(=O)NC2CCCCC2)CC2CCCO2)cc1 (stereo not given),.,.,.,.,.,.
CCOCCCNS(=O)(=O)c1ccc2c(c1)oc(=O)n2CC(=O)OCC,.,.,.,.,.,.
CN(c1ccccc1C(=O)Nc1ccc(S(=O)(=O)N2CCCC2)cc1)S(C)(=O)=O,64,.,.,.,.,.
Cc1ccc(-c2nn(C)c(=O)c3ccccc23)cc1CN1CCOCC1,.,/,.,.,.,/
SMILES,CYP2C9 inhib,sEH act,CYP2C19 inhib,CYP2C19 activ,CYP2C9 act,sEH inhibitor
O=C(c1cccc(-c2nnc(-c3ccccc3)o2)c1)N1CCCCC1,62,.,56,.,.,.
CCOC(=O)N1CCC(NC(=O)CS(=O)(=O)Cc2nc(-c3cccc(OC)c3)oc2C)CC1,.,.,.,.,.,.
CC(C)Sc1nc(N)nc(-c2cccs2)c1C#N,75,/,.,.,.,/
CNC(=O)c1c(O)c2cccc3c2n(c1=O)CC3,/,.,/,/,/,.
O=S(=O)(Cc1ccccc1)N1CCCC(c2nc(-c3ccc(F)cc3)no2)C1 (stereo not given),.,/,.,.,.,/
CCC(C)NS(=O)(=O)c1ccc(OCC(=O)N2CCC(C)CC2)cc1 (stereo not given),/,.,/,/,/,.
COc1ccc(-c2nnn(CC(=O)c3ccccc3)n2)cc1OC,.,.,59,.,.,.
O=C(NCCCN1CCOCC1)C1CCC(=O)N1CCc1ccccc1 (stereo not given),.,.,.,.,.,.
Cc1cccc(N2CCN(C(=O)CS(=O)(=O)Cc3nc(-c4ccccc4F)oc3C)CC2C)c1 (stereo not given),87,/,56,.,.,/
COc1ccc2c(c1)C(=NN)c1cc(OC)ccc1-2,62,.,.,.,.,.
CC(=O)Nc1nnc(-c2ccc3c(c2)CCCC3)o1,.,.,.,.,.,.
CCOC(=O)CNC(=O)CSc1nc2nc(C)c(Br)cc2[nH]1,61,.,60,.,.,.

# Assay outcomes: PubChem BioAssay, several laboratories
